Structures are written as SMILES. Compounds without any hit were thinned out: in the full panel of roughly 83,000, 20% have a hit.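 Single-concentration screen, 48 h exposure, 96-well plates. Endpoint: percent growth. Below 10 = active.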 Values without a mark were called inactive. Activity calls are given as the source filed them.

Among the data in PubChem BioAssay (NCI) are growth values, retold here.

Among the test systems are SR leukemia; OVCAR-8 ovarian; OVCAR-5 ovarian; OVCAR-4 ovarian; SK-OV-3 ovarian; IGROV1 ovarian; OVCAR-3 ovarian; NCI/ADR-RES ovarian; T-47D breast; MDA-MB-435 melanoma; SW-620 colon; HCT-116 colon; HCC-2998 colon; KM12 colon; MCF7 breast; RPMI-8226 leukemia; BT-549 breast; HS 578T breast.
What all share (test): NCI-60 one-dose screen, 48 h (100 = growth as untreated, 0 = no growth, -100 = all killed)
Settings in all cases: 10 µM unless noted

As for `N#Cc1c2ncccc2c2nnc3cc(Cl)c(Cl)cc3n12`, the growth with SR leukemia was 70.2%; in the assay on OVCAR-8 ovarian it was 87.6%; with OVCAR-5 ovarian it was 90.1%; in the assay on OVCAR-4 ovarian it was 108%; in the assay on SK-OV-3 ovarian, 104%; with IGROV1 ovarian, 72.9%. The growth with OVCAR-3 ovarian is 70.2%; with NCI/ADR-RES ovarian it was 99.8%; in the assay with T-47D breast, 60.4%; with MDA-MB-435 melanoma, 106%; in the assay with SW-620 colon, 78.7%; in the assay on HCT-116 colon, 78.7%. Besides, the growth in the assay on HCC-2998 colon is 75.6%; in the assay with KM12 colon, 89%.
Turning to `OC(c1ccccc1)(c1ccccc1)C(F)(F)F`, the growth in the assay on SR leukemia was 85.3%; in the assay with OVCAR-8 ovarian, 112%; with OVCAR-5 ovarian, 93.9%; with OVCAR-4 ovarian, 122%; with SK-OV-3 ovarian, 103%; with IGROV1 ovarian, 115%. Further, the growth is 106% in the assay on NCI/ADR-RES ovarian; 92.1% with T-47D breast; 103% in the assay with MDA-MB-435 melanoma; 104% in the assay on MCF7 breast; 107% in the assay with HCT-116 colon; 92.3% with KM12 colon.
As to `CC#Cc1nc(Nc2cc(C)[nH]n2)c2ccccc2n1`, the growth with SR leukemia is -5.19% [100 µM] (active); in the assay with RPMI-8226 leukemia, -21.3% [100 µM] (active); in the assay with OVCAR-8 ovarian, 13.8% [100 µM]; with OVCAR-4 ovarian, 20% [100 µM]; in the assay on SK-OV-3 ovarian it was 29.4% [100 µM]; with IGROV1 ovarian, -46.7% [100 µM] (active). Moreover, the growth in the assay on OVCAR-3 ovarian was -59% [100 µM] (active); in the assay on NCI/ADR-RES ovarian it was 20.3% [100 µM]; in the assay on T-47D breast, 2.69% [100 µM] (active); with BT-549 breast, -61.9% [100 µM] (active); with MDA-MB-435 melanoma, -44.4% [100 µM] (active); in the assay with SW-620 colon, -1.25% [100 µM] (active). For the same compound, the growth in the assay with MCF7 breast was 6.03% [100 µM] (active); in the assay with HCT-116 colon it was -15.7% [100 µM] (active); in the assay with HCC-2998 colon, -86.3% [100 µM] (active); in the assay with KM12 colon it was -74.6% [100 µM] (active).
For the compound `O=C(Nc1ccc(-n2cc(-c3ccncc3)c(-c3ccc(Cl)c(O)c3)n2)cc1)c1cc(Cl)cc(Cl)c1`, the growth with SR leukemia was 15.8%; in the assay on OVCAR-8 ovarian, 58.5%; in the assay with OVCAR-5 ovarian it was 64.6%; in the assay on SK-OV-3 ovarian, 54.9%; in the assay on IGROV1 ovarian, 63%; in the assay on OVCAR-3 ovarian, 85.6%. The growth with NCI/ADR-RES ovarian is 54.1%; with T-47D breast it was 79.1%; with MDA-MB-435 melanoma it was 42.2%; with SW-620 colon it was 0.0883% (active); in the assay with MCF7 breast, 51.6%; in the assay with HCT-116 colon, 16.1%. In addition, the growth in the assay with HCC-2998 colon was 33%; in the assay with KM12 colon, 19.3%.
On to `O=C(/C(Br)=C/c1ccccc1)c1ccccc1`, for which the growth was -24.9% (active) with SR leukemia; -26.5% (active) with OVCAR-8 ovarian; 58.3% with OVCAR-5 ovarian; 25.7% with OVCAR-4 ovarian; 105% in the assay with SK-OV-3 ovarian; 27.5% with IGROV1 ovarian. The growth with OVCAR-3 ovarian was -31.5% (active); in the assay on NCI/ADR-RES ovarian, -11% (active); with T-47D breast, -31.7% (active); in the assay with BT-549 breast, 95.8%; with MDA-MB-435 melanoma, -11.2% (active); with SW-620 colon it was -77.3% (active). Besides, the growth with MCF7 breast is 0.441% (active); in the assay with HCT-116 colon, -100% (active); in the assay with HCC-2998 colon it was 94%; in the assay with KM12 colon, 53.3%.
Take `CCC(C)(CC)c1ccc(O)c(C)c1`: the growth in the assay on RPMI-8226 leukemia was 98.8%; in the assay with OVCAR-8 ovarian, 109%; with OVCAR-5 ovarian, 109%; in the assay on OVCAR-4 ovarian, 109%; in the assay on SK-OV-3 ovarian, 93.4%; with IGROV1 ovarian it was 106%. In addition, the growth in the assay with OVCAR-3 ovarian was 116%; with HS 578T breast it was 101%; with NCI/ADR-RES ovarian, 102%; in the assay on T-47D breast, 101%; in the assay with BT-549 breast, 98.9%; with MDA-MB-435 melanoma it was 109%. The growth in the assay on SW-620 colon was 107%; in the assay with MCF7 breast it was 99%; in the assay on HCT-116 colon, 96.6%; with HCC-2998 colon it was 116%; in the assay with KM12 colon it was 107%.
Take `COc1cc(-c2nn(-c3ccc(NC(=O)c4cc(Cl)cc(Cl)c4)cc3)cc2-c2ccncc2)ccc1Cl`: the growth with SR leukemia was 14.6%; in the assay on OVCAR-8 ovarian it was 96.9%; with OVCAR-5 ovarian it was 95.7%; with OVCAR-4 ovarian it was 100%; in the assay on SK-OV-3 ovarian, 111%; in the assay on IGROV1 ovarian, 116%. Moreover, the growth in the assay on OVCAR-3 ovarian was 81%; in the assay on NCI/ADR-RES ovarian, 84.2%; in the assay on T-47D breast, 79.8%; in the assay on MDA-MB-435 melanoma, 84.1%; in the assay on SW-620 colon it was 77.2%; in the assay with MCF7 breast, 78%. Moreover, the growth with HCT-116 colon is 64.9%; in the assay with HCC-2998 colon it was 62.2%; with KM12 colon, 38.7%.
Regarding `CC1CCCCC[N+]12CCCC2` (stereo unspecified), the growth with SR leukemia was 91.7%; with RPMI-8226 leukemia, 100%; in the assay on OVCAR-8 ovarian, 101%; in the assay on SK-OV-3 ovarian it was 98.1%; in the assay with OVCAR-3 ovarian, 116%; in the assay on HS 578T breast, 112%. Also, the growth with NCI/ADR-RES ovarian was 111%; with T-47D breast, 107%; in the assay with BT-549 breast, 107%; in the assay with MDA-MB-435 melanoma, 100%; in the assay on SW-620 colon it was 107%; with MCF7 breast, 97.2%. The results for the growth in the assay on HCT-116 colon, in the assay on HCC-2998 colon and with KM12 colon were 109%, 117% and 106%, respectively.
Regarding `BrCCCOc1ccc(Oc2ccc(OCCCBr)cc2)cc1`, the growth is 93.8% in the assay on SR leukemia; 98% with RPMI-8226 leukemia; 94.6% in the assay with OVCAR-8 ovarian; 99% in the assay with OVCAR-4 ovarian; 123% with SK-OV-3 ovarian; 123% in the assay on OVCAR-3 ovarian. Also, the growth with HS 578T breast was 92.8%; in the assay on NCI/ADR-RES ovarian, 110%; in the assay on T-47D breast, 113%; with BT-549 breast it was 91%; with MDA-MB-435 melanoma, 107%; in the assay on SW-620 colon it was 108%. In addition, the growth is 97.9% in the assay with MCF7 breast, 102% with HCT-116 colon, 119% in the assay with HCC-2998 colon and 113% in the assay on KM12 colon.
`C[C@]12CC[C@H]3[C@@H](CC[C@H]4C[C@@H](O)CC[C@@]43C)[C@@H]1CC(=O)C2`: the growth in the assay with SR leukemia was 89.8%; with OVCAR-8 ovarian it was 95.3%; in the assay with OVCAR-5 ovarian it was 94.8%; with OVCAR-4 ovarian it was 104%; with SK-OV-3 ovarian it was 118%; in the assay with IGROV1 ovarian, 103%. Further, the growth in the assay on OVCAR-3 ovarian is 112%; in the assay with NCI/ADR-RES ovarian, 106%; with T-47D breast, 106%; with BT-549 breast it was 103%; in the assay with MDA-MB-435 melanoma, 116%; with SW-620 colon, 103%. The growth was 124% with MCF7 breast, 99.3% in the assay with HCT-116 colon, 101% in the assay with HCC-2998 colon and 108% in the assay on KM12 colon.
